MITF act – increases MITF-driven TRPM1 promoter luciferase signal | SK-MEL-5 TRPM1-promoter luciferase, 24 h; % of positive control, neutral wells = 0 | 300,000 tested, 0.75% active | activation, % at 12.5 µM;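 active means mean activation of at least 80% with every replicate also reaching 80%; inconclusive means mean reaches 80% but some replicate falls short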
Wnt bcat act – activators of Wnt/beta-catenin signaling. AID 743398. 300,000 tested, 1.2% active. activation, % at 9.35 µM. Wnt/beta-catenin reporter cell assay, activator, plate reader; in the data active means activation above about 30%, passing the limit was not always enough; inconclusive means no clear call, values can overlap the other calls
GAA850 FXN act – increases GAA850 frataxin promoter reporter activity | HEK293 lucGAA850 FXN promoter luciferase reporter, 24 h; percent of 10 µM SAHA response | activation, % at 6 µM | 360,000 tested, 0.56% active;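 active means activation above the average of all compounds screened plus 3 SD, cutoff fixed separately per campaign, cut at about 7.5% in these data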
AHR activator – human AHR activation. P35869. AHR-responsive luciferase reporter cells, luminescence. activation, % at 5 µM. 320,000 tested, 2.5% active. AID 2796; in the data active means activation above about 47%
Target sequence (P35869 whole entry, looked up): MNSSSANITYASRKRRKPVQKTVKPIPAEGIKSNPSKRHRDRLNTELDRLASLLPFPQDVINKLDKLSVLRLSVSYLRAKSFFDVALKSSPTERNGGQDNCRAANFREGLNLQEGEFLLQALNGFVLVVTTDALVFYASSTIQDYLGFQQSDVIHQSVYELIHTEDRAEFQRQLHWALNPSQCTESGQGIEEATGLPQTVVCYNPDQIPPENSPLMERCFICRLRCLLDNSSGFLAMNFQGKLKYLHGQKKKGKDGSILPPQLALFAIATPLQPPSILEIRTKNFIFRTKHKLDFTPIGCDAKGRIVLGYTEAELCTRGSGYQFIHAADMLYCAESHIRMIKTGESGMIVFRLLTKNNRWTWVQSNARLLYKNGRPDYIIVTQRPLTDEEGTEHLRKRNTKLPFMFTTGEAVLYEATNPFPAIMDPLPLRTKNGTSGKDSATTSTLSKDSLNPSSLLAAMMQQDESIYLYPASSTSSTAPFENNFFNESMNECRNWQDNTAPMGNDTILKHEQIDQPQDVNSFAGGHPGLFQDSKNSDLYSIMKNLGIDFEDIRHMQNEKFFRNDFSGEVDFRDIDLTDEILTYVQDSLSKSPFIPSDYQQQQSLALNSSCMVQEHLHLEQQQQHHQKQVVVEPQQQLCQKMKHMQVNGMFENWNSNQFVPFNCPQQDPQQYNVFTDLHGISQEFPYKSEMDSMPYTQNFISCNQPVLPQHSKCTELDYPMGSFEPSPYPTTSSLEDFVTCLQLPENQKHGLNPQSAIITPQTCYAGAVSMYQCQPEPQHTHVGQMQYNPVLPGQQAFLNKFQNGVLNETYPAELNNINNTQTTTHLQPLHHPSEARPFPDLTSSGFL
esBAF inh – inhibitors of esBAF chromatin remodeling in mouse ES cells; Bmi1-luciferase knock-in reporter, 24 h; 100% = twice the neutral-well signal; reporter increase, % at 12.5 µM; 350,000 tested, 2% active; AID 602393; in the data active means activation above about 40%; inconclusive means no clear call, values can overlap the other calls;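 further: a rise in the Bmi1 reporter signal indicates esBAF inhibition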
Numbers stand for hits; – = inactive; ? = inconclusive; · = no result shown. In the library only some 4.2% were active in any assay of this set; here they are far more common.

SMILES	MITF act	Wnt bcat act	GAA850 FXN act	AHR activator	esBAF inh
Cc1ccc(C(=O)NNC(=O)c2ccc(C)cc2)cc1	–	–	–	–	·
C[C@@H]1CCCCO[C@@H](CN(C)S(=O)(=O)c2ccc(F)cc2)[C@H](C)CN([C@@H](C)CO)C(=O)c2cc(NC(=O)CCCN(C)C)ccc2O1	·	·	·	·	–
Cc1ccc(NC(=O)/C(Cl)=C\c2ccccc2)cc1	–	–	–	–	–
O=C(Nc1nc2ccc(Br)cc2s1)c1ccco1	–	–	–	–	–
O=C(C[C@H]1CC[C@@H](NC(=O)C2CCC2)[C@H](CO)O1)Nc1nccs1	·	·	·	·	–
CNC(=O)c1[nH]cnc1C(=O)Nc1cccc(OC)c1	–	–	–	57	–
Cc1cccc(OCc2nc3ccccc3n2C)c1	·	–	–	–	64
O=C(N/N=C/c1cccc(OC2CSC2)c1)c1ccccc1O	–	·	–	–	·
COc1cccc(Nc2nc(-c3ccc(O)cc3)cs2)c1	90	·	–	54	–
COc1ccc(-c2oc3ccc(N4CCOCC4)cc3c2C#CC2(O)CCCCC2)cc1	–	–	–	69	–
C[C@@H]1CN([C@H](C)CO)S(=O)(=O)c2ccc(-c3cncnc3)cc2O[C@@H]1CN(C)C	·	·	·	·	–
CO[C@@H]1CN(C)C(=O)c2cc(NS(=O)(=O)CC(F)(F)F)ccc2OC[C@@H](C)N(C(=O)NC(C)C)C[C@@H]1C	·	·	·	·	–
Cn1c(-c2cc3ccc(OC(=O)C(C)(C)C)cc3oc2=O)nc2ccccc21	–	34	–	–	–
Cc1ccc(C2=NCCn3c2c2ccc([N+](=O)[O-])cc2[n+]3[O-])cc1	–	–	–	–	–
COc1ccc(S(=O)(=O)Nc2cc3c4c(oc3c3ccccc23)CCCC4=O)cc1	–	·	–	47.7	–
COc1ccccc1C(=O)Nc1ccncc1	–	–	–	–	–
C[C@H]1CCCCO[C@@H](CN(C)CC2CCCCC2)[C@@H](C)CN([C@@H](C)CO)C(=O)c2cc(NS(C)(=O)=O)ccc2O1	·	·	·	·	–
Cc1cccc(NNC(=O)C(=O)NNc2cccc(C)c2)c1	·	–	–	–	·
Cc1ccc(NC(=O)Nc2ccccc2)nc1	·	–	–	–	·
CCCSc1nnc(NC(=O)Nc2ccccc2OC)s1	·	–	–	–	47
C#CCOc1nc(Nc2cccc([N+](=O)[O-])c2)nc(OCC#C)n1	–	–	–	52	–
CSCCC(NC(=O)c1ccccc1)C(=O)OCC(=O)Nc1ccc(C)c(Cl)c1 (stereo not given)	·	–	–	–	–
C[C@H](NC(=O)[C@H]1N[C@H]2c3ccc(C4=CCCC4)c(=O)n3C[C@H]2[C@@H]1CO)c1ccccc1	·	·	·	·	–
NS(=O)(=O)c1ccc(CCNC(=O)Cc2ccc(S(=O)(=O)N3CCOCC3)s2)cc1	–	–	–	–	–
CCOc1ccc(N=C2NC(=O)S/C2=C\c2ccc(N(C)C)cc2)cc1	·	·	–	62	50
SMILES	MITF act	Wnt bcat act	GAA850 FXN act	AHR activator	esBAF inh
CCCc1nnc(NC(=O)OCC)s1	–	–	–	74	·
CCn1ccnc1[C@@H]1C[C@H]2CN(Cc3cccc(Cl)c3)C(=O)[C@]23CCCN13	–	–	–	–	·
COc1ccc(Cc2nc3ccc(C(=O)N4CCCCC4CCO)cc3o2)cc1 (stereo not given)	–	–	–	–	–
Cc1nc(Nc2ccc(Cl)cc2)c(C#N)c(=O)[nH]1	–	–	–	70.8	–
Nc1cc(N)cc(-c2nc3ccccc3o2)c1	–	–	–	72	–
Cn1c(SCC(=O)NCC2CCCO2)ncc(C(=O)Nc2ccc(F)cc2)c1=O (stereo not given)	–	–	–	50.9	·
O=C(Nc1ccccc1)c1cc(C2CCCCN2S(=O)(=O)c2ccccc2)on1 (stereo not given)	·	–	–	·	52
Cn1cc(Cl)c(C(=O)Nc2nc3ccc(Cl)cc3s2)n1	–	·	–	–	112
Cc1noc(C)c1NC(=O)N[C@H]1CC[C@@H](CC(=O)N2CCN(C)CC2)O[C@@H]1CO	·	·	·	·	–
Cc1noc(C(=O)Nc2cccc(Cl)c2)c1Cl	–	–	–	·	55.8
CO[C@H]1CN(C)C(=O)c2ccc(NC(=O)c3ccno3)cc2OC[C@@H](C)NC[C@@H]1C	·	·	·	·	–
Cc1csc(C(C#N)C(=O)c2cc3ccccc3o2)n1 (stereo not given)	–	–	–	–	46
CC1(C)CC(=O)C=C(Nc2ccc(Cl)cc2)C1	–	–	–	–	–
O=C(C[C@@H]1CC[C@@H]2[C@H](COC[C@@H](O)CN2C(=O)Cc2ccccc2)O1)NC1CCC1	·	·	·	·	–
COc1cc2ncnc(NCc3ccc4c(c3)OCO4)c2cc1OC	–	–	–	63.4	–
CC(C)NC(=O)N(C)C[C@H]1OCCCC[C@@H](C)Oc2ccc(NS(=O)(=O)c3ccc(Cl)cc3)cc2C(=O)N([C@@H](C)CO)C[C@@H]1C	·	·	·	·	–
O=C(Nc1ccc2c(c1)OCCO2)c1ccc(Br)o1	–	55	–	–	–
Cc1noc(C)c1S(=O)(=O)Nc1ccc2c(c1)C(=O)N([C@@H](C)CO)C[C@H](C)[C@H](CN(C)C(=O)c1ccncc1)OCCCC[C@@H](C)O2	·	·	·	·	–
O=C(Nc1ccc2c(c1)OCO2)N1CCOCC1	·	·	–	–	–
Cc1ccc(NC(=O)C2CCCC2)c(Br)c1	·	–	–	–	–
C=CCNC(=O)C1CC(=O)N(c2ccc(OCC(=O)Nc3ccccc3)cc2)C1 (stereo not given)	?	?	–	–	53
COc1ccc(NC(=O)N(C)C[C@@H]2Oc3ccc(NS(C)(=O)=O)cc3CC(=O)N([C@H](C)CO)C[C@H]2C)cc1	·	·	·	·	–
Cc1ccc2oc(=O)c(/C=C(\O)c3cccs3)nc2c1	·	35	–	–	·
CC1(C)CC(=O)c2cnc(N3CCc4ccccc4C3)nc2C1	–	–	–	–	69
COc1cccc(Nc2nc(CC(C)=O)ns2)c1	–	·	–	–	·
SMILES	MITF act	Wnt bcat act	GAA850 FXN act	AHR activator	esBAF inh
CC(=O)Nc1ccc(SCC(=O)Nc2ccccc2-c2ccccc2)cc1	–	–	–	–	·
C[C@H](CO)N1C[C@H](C)[C@@H](CN(C)Cc2ccncc2)Oc2ccc(NC(=O)C3CCCCC3)cc2C1=O	·	·	·	·	–
Cc1cc(C)c(Nc2ncccc2C(=O)O)c(C)c1	–	–	–	–	·
CN1CCN(C(=O)c2ccccc2-c2nc(-c3ccccc3)no2)CC1	–	–	–	–	48.4
C/C(=C\C(=O)c1ccccc1)Nc1ccc2c(c1)OCO2	–	–	–	47	·
O=C(NC(=S)Nc1ncc(Br)cc1Br)c1cncc(Br)c1	–	–	–	–	–
CCOc1cccc(-c2c(C(=O)N/N=C(\C)c3cccnc3)nnn2-c2nonc2N)c1	–	–	–	60	–
CC1(C)CC(=O)C=C(c2ccc(Oc3ccccc3)cc2)C1	–	–	–	–	68
c1ccc(CCc2nc(-c3ccccc3)no2)cc1	–	–	–	–	46
O=C(NC1CC(=O)c2sccc21)c1ccc(Cl)cc1Cl (stereo not given)	–	–	–	–	42.7
CSCCC(=O)Nc1ccc(C(C)=O)cc1	–	–	–	–	53
CO[C@H]1CN(C)C(=O)c2ccc(NC(=O)C3CC3)cc2OC[C@H](C)N(Cc2cncnc2)C[C@H]1C	·	·	·	·	–
O=C(CNC(=O)c1ccco1)N=Nc1c(O)n(CCc2ccccc2)c2ccccc12	–	–	–	59	–
CCC(=O)Nc1nnc(/C=C/c2ccccc2)s1	–	–	–	–	61
C[C@H]1c2cccc(O)c2C(O)=C2C(=O)[C@]3(O)C(O)=C(C(N)=O)C(=O)[C@@H](N(C)C)[C@@H]3[C@@H](O)[C@@H]21	–	·	18.8	–	–

Compound activity: PubChem BioAssay, several laboratories
